Experimental data published in PubChem BioAssay AID720582 (The Scripps Research Institute Molecular Screening Center, 2013).
In all, about 370,000 compounds went through this assay and about 2,300 (0.62%) were called active. The list comes from a sample in which actives are over-represented; it also holds similar structures and randomly drawn compounds. Unmarked numbers belong to inactive results.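 Rule for the calls: active = inhibition above a per-campaign cutoff equal to the mean of compounds falling between control-based bounds plus 3 SD (cut at about 20% in these data); inactive = the rest.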

Each compound was assayed against Disintegrin and metalloproteinase domain-containing protein 10 (Homo sapiens) (UniProt O14672) (assay: human ADAM10 inhibitors, primary screen, biochemical, QFRET, HTS (AID 720582;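 note: 0% = DMSO wells while the 100% control is not disclosed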)). Conditions: recombinant ADAM10, EDANS/DABCYL FRET peptide cleavage, 3 h; at 7 µM; stronger effect = higher value.
Disintegrin and metalloproteinase domain-containing protein 10 (Homo sapiens), sequence (O14672 214-748 limits assumed): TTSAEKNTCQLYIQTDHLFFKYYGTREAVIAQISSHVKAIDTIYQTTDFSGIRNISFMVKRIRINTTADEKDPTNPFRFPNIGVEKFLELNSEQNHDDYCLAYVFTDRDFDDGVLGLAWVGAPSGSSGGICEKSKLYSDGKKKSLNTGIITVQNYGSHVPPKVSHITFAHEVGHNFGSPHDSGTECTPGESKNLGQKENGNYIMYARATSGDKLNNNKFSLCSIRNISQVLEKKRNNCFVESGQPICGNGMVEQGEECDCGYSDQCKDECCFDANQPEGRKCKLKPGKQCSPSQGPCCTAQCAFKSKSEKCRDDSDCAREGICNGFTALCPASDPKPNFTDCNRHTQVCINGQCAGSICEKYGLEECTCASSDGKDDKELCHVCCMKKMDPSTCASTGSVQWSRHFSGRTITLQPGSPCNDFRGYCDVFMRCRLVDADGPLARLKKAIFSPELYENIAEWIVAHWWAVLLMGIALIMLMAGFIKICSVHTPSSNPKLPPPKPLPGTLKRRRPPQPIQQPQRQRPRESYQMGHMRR

SMILES | inhibition
CCc1ccc2c(c1)NC(=O)C2(C)Cc1ccc(OC(F)(F)F)cc1 (stereo unspecified) | 14.9%
CC1(C(=O)NCc2ccc3c(c2)OCO3)CCN1C(=O)Cc1cccc2ccccc12 (stereo unspecified) | -4.08%
C=CS(=O)(=O)N(Cc1nnn(Cc2ccccc2)c1Br)[C@H](C(=O)OC)C(C)C | 5.21%
Cc1[nH]nc(-c2ccc(OCc3cnn(-c4ccccc4)c3)cc2O)c1Oc1ccc(Cl)cc1 | -10.7%
NS(=O)(=O)c1ccc(NC(=S)NC(=O)c2cccnc2)cc1 | -8.74%
CCCCCN1CCCCC(NC(=O)C(C)CCC)C1=O (stereo unspecified) | -6.07%
COc1cccc(C2CC(c3ccccc3)=NN2S(=O)(=O)c2ccccc2)c1OC (stereo unspecified) | 29.9% (active)
O=C(NCCC1=CCCCC1)C1CCN(S(=O)(=O)c2ccc(Cl)s2)CC1 | -5.18%
Oc1c(Cl)cc(Cl)c(Cl)c1Cc1c(O)c(Cl)cc(Cl)c1Cl | 36.2% (active)
Cc1ccc(S(=O)(=O)N2CCN(C(=O)COC(=O)c3c(C)cc(C)cc3C)CC2)c(C)c1 | 23.9% (active)
CC(C)(C)OC(=O)NCCCCCNC(=O)c1[nH]cnc1C(=O)Nc1nccs1 | -0.11%
O=C(CSc1nc2ccccc2o1)N/N=C/c1ccccc1C(=O)O | 5.59%
Cc1ccc(S(=O)(=O)N2CCC(N3CCCCCC3)CC2)cc1 | 3.62%
O=C(CSCc1ccc(Br)cc1)Nc1ccc(S(=O)(=O)N2CCCCCC2)cc1 | 24.1% (active)
CCOc1ccc(NC(=O)COc2ccc(S(=O)(=O)N3CCCC3)cc2)cc1 | 4.99%
O=C1[C@H]2[C@@H](c3ccc(C(F)(F)F)cc3)N[C@]3(CCCN(Cc4ccc(Br)cc4)C3=O)[C@H]2C(=O)N1Cc1ccccc1 | 36.9% (active)
CC(C)(C)OC(=O)NCc1cc(F)ccc1/C=C/S(=O)(=O)NCCc1ccccc1 | 11.5%
CCC(=O)c1c(CC)c2n3c1=CC[C@H]3CC(Br)C=2 (stereo partly specified) | -7.64%
N#Cc1nc(COc2ccc(Cl)cc2)oc1N1CCCC1 | 1.11%
Cc1ccc(S(=O)(=O)N(C)CC(=O)NCCc2c[nH]c3ccccc23)cc1 | -6.6%
Cc1ccccc1NC(=O)C1CCN(c2ncccn2)CC1 | -49.2%
Nn1c(SCC(=O)Nc2cccc3ccccc23)nnc1-c1cc(-c2ccc(F)cc2)n[nH]1 | -0.59%
C=CCC[C@@H](Cc1ccc(F)cc1)C(=O)O[C@H](CNC(=O)[C@H](CC=C)CC(=O)N(CCO)Cc1ccccc1)c1ccccc1 | 31.3% (active)
O=C(CSc1nnc(-c2ccccn2)n1-c1ccc(Cl)cc1)Nc1ccccc1-c1ccccc1 | 1.01%
O=C(/C=C/c1ccc(F)cc1)NC(=S)NNC(=O)c1cccnc1 | 22.8% (active)
CCCC1CCC2(CCCN2CCOC(=O)NCc2ccccc2)CC1 (stereo unspecified) | -8.67%

SMILES | inhibition
O=C(CCS(=O)(=O)c1ccccc1)Nc1ccc(Cl)c(Cl)c1 | -2.68%
Cc1c(C(C)c2ccccc2O)[nH]c2ccccc12 (stereo unspecified) | 11.8%
CN1C[C@]2(C=C3CCCCC3n3c(=O)n(-c4ccccc4)c(=O)n32)N=C1NC(=O)c1ccccc1 (stereo partly specified) | 5.49%
COc1cccc(Cn2cc(COC(=O)Nc3ccc(F)cc3)nn2)c1 | 3.55%
Clc1ccc(-n2c(SC/C=C/c3ccccc3)nnc2-c2ccco2)cc1 | 15.1%
C[C@@H]1COc2cccc(N3CCCC3)c2S(=O)(=O)N1C | -13.8%
CC(C)c1ccc(S(=O)(=O)N2CCN(C(C)C(=O)NC3CCCC3)CC2)cc1 (stereo unspecified) | -11.6%
O=C(NCCCc1ccccc1)[C@H](Cc1ccccc1)NC1(C(=O)NCCc2c[nH]c3ccccc23)CCC1 | 10.8%
CSc1ccccc1NC(=O)Cc1ccc(Br)cc1 | 2.92%
COc1ccc(-n2c(SCC(=O)Nc3ccc4cn[nH]c4c3)nnc2-c2cccnc2)cc1 | 3.52%
CCOC(=O)C1CCN(C(=O)C(C)(C)NC(=O)Nc2ccccc2Cl)CC1 | -4.18%
O=C(CC1SC(=Nc2ccccc2)N(Cc2ccccn2)C1=O)Nc1cccc(Cl)c1 (stereo unspecified) | 21.2% (active)
CCOc1ccc(-n2c(SCC(=O)Nc3cc(C)c(NC(=O)c4ccccc4)cc3OC)nnc2-c2cccc(Cl)c2)cc1 | 8.65%
COc1ccccc1C(=O)CSc1nnc(-c2ccccn2)n1-c1ccccc1 | -1.9%
FC(F)(F)c1cccc(NC(=S)OC2CCC23CCC(c2ccccc2)CC3)c1 (stereo unspecified) | 10.3%
COc1cc(/C=N/n2c(C)n[nH]c2=S)ccc1OCc1ccccc1 | 20.3% (active)
Cn1nc(C(F)(F)F)c(C(=O)Nc2cccc(C(F)(F)F)c2)c1SCc1ccc(Cl)cc1 | 43.5% (active)
COC(CNC(=O)[C@H](Cc1ccccc1)NC1(C(=O)NC2CCCCC2)CCCCC1)OC | 4.93%
O=C(CSc1nc2ccccc2n1Cc1ccccc1)NNC(=S)Nc1ccccc1 | 12.5%
CCCCNC(=O)C[C@H]1C[C@@]2(C(=O)OC)C(=C[C@H](COCc3ccccc3)O[C@@H]2C)N(Cc2ccc(Cl)cc2Cl)C1=O | 9.41%
Cc1ccc(C(=O)C2CCN(CC(=O)NCCC(C)C)CC2)cc1 | -6.22%
COCc1ccc(C(=O)N2CCc3c([nH]c4ccccc34)C2c2ccccn2)s1 (stereo unspecified) | 9.76%
C=CCN(C(=O)[C@@H](CCCC)[C@@H](O)c1ccc(Cl)cc1)c1ccccc1 | 11.4%
COc1ccc(CN2C(=O)N3Cc4cc(OC)ccc4C3CS2(=O)=O)cc1 (stereo unspecified) | 2.06%
CNC(=S)N/N=C/c1ccc(OCc2ccccc2)c(Br)c1 | -17%
